# According to PubChem BioAssay (Tox21):
# Results filed as inconclusive are left out. Entries that show only a call come without a potency. Calls of active or inactive are those of the source. Calls come from the whole dose curve; as a rule, active = well fitted inhibition curve with a large enough effect in the repeat runs; inconclusive = weak or mixed curves, or effect the other way; inactive = no such curve, though single readings can be large or run the other way.
# Biological target: Nuclear receptor subfamily 1 group I member 3 (Homo sapiens) (UniProt Q14994)
# Test: qHTS assay to identify small molecule antagonists of the constitutive androstane receptor (CAR) signaling pathway (AID 1224838); note: nearly all actives have a fitted effect of over 40% in size
# Settings: HepG2-CYP2B6-hCAR luciferase, CITCO-stimulated, 24 h; series mostly up to 92.4 µM
# How it was run: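 Human hepatoma HepG2 cells expressing hCAR and a CYP2B6 promoter (2.2 kb) luciferase construct; compound titration (15 points) with 50 nM CITCO final, 24 h at 37 C/5% CO2; luminescence via ONE-Glo after 30 min at room temperature.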
# Nuclear receptor subfamily 1 group I member 3 (Homo sapiens), sequence (Q14994 whole entry, looked up): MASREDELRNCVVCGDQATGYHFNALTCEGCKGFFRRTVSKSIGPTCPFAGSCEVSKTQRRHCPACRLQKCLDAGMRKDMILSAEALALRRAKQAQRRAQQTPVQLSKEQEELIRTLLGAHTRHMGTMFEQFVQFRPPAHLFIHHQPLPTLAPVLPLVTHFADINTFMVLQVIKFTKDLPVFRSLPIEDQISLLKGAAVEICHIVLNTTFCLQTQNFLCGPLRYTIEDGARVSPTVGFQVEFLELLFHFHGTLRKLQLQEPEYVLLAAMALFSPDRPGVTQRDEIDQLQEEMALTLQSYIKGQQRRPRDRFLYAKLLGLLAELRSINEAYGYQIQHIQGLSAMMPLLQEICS
row,Compound,Potency
1,CC(C)(c1ccc(Oc2ccc3c(c2)C(=O)OC3=O)cc1)c1ccc(Oc2ccc3c(c2)C(=O)OC3=O)cc1,inactive
2,FC(F)(F)/C(=N\OCC1OCCO1)c1ccc(Cl)cc1,inactive
3,CC(Cl)COP(=O)(OCC(C)Cl)OCC(C)Cl (stereo not drawn),inactive
4,C=CCOc1c(Br)cc(Br)cc1Br,inactive
5,CC(C)COC(=O)CC(C(=O)OCC(C)C)S(=O)(=O)O (stereo not drawn),inactive
6,CCC(=O)c1ccc(O)cc1,inactive
7,C=CCOC(=O)c1ccc(C(=O)OCC=C)c(C(=O)OCC=C)c1,inactive
8,C[Si]1(C)N[Si](C)(C)N[Si](C)(C)N1,inactive
